Screening data as filed in PubChem.
IL-1B inflam inh – blocks inflammasome-driven IL-1 beta release | THP-1 LPS/ATP IL-1B secretion, AlphaLISA, 16 h; hits give low values | activity change, % at 57.5 µM | actives 4.7% (n = 360,000) | AID 743279; in the data active = activity change below about -50%; inconclusive = mostly about -30% to -49%
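Secreted IL-1B measured by AlphaLISA bead assay after 16 h compound exposure of THP-1 cells; compounds (final up to 57.5 uM) added 1 h before LPS (250 ng/mL) and ATP (1.25 mM) stimulation; lower signal means less secretion.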
LDHA block – LDHA (human) enzyme inhibition. actives 0.15% (n = 480,000). purified LDHA, NADH/diaphorase-resazurin fluorescence; hits give low values. activity change, % (values are at about 110 or 230 µM). P00338; in the data active = activity change below about -30%; inconclusive = mostly about -25% to -30%;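 also: plate controls were DMSO wells for no effect and wells without enzyme for full effect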
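LDH5 2 nM; NADH 0.06 mM, pyruvate 0.2 mM; 200 mM Tris pH 7.4, EDTA, Tween-20; 5 min RT. Detection: diaphorase 0.133 mg/mL + resazurin 37 µM, fluorescence ex540/em590 at 0 and 20 min; normalized to enzyme-free and DMSO wells.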
Gal4-VP16 FLuc – inhibits Gal4-VP16 luciferase reporter, ROR gamma counter-screen; actives 3.5% (n = 310,000); Drosophila S2 Gal4-VP16 UAS-luciferase, luminescence, 20 h; AID 2546; Potency, µM (top dose mostly 53.6 µM), without a hit: at the top dose activity, negative = inhibition, most hits filed as inhibitors;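 also: Gal4-VP16 expression switched on by copper sulfate through the metallothionein promoter; potency is read from the fitted curve at half-maximal effect; nearly all actives have a fitted effect of over 50% in size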
TDP1 cell CPT – DT40-hTDP1 cell growth loss with CPT | chicken DT40 Tdp1-/-;hTDP1 cells + 20 nM CPT, ATP luminescence, 48 h | Potency, µM (titrated, usually from 46.2 µM), for inactives: top-dose activity change, negative = growth inhibition, usual class: inhibitors | actives 12% (n = 420,000); also: potency is read from the fitted curve at half-maximal effect; nearly all actives have a fitted effect of over 55% in size
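Chicken DT40 Tdp1-/- cells complemented with human TDP1, 400 cells/well, exposed to compounds plus 20 nM camptothecin for at least 48 h at 37 C; viability read as ATP content by CellTiter-Glo luminescence.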
TDP1 cell noCPT – qHTS for Inhibitors of human tyrosyl-DNA phosphodiesterase 1 (TDP1): qHTS in cells in absence of CPT. DT40 Tdp1-/- hTDP1 cells, no CPT, ATP luminescence, 48 h. Potency, µM (series often up to 46.2 µM), inactives show top-dose activity change, negative = growth inhibition, usual class: inhibitors. actives 15% (n = 420,000). AID 686978, 2013; also: potency is read from the fitted curve at half-maximal effect; nearly all actives have a fitted effect of over 55% in size
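DT40 Tdp1-/-;hTDP1 cells, no CPT (DMSO vehicle only), 400 cells/well; compounds pin-transferred; ≥48 hr, 37 °C; CellTiter-Glo 30 min RT dark, luminescence read.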
RORg inh – blocks mouse ROR gamma transcriptional activity; Potency, µM (series often up to 53.6 µM), for inactives: at the top dose activity change, negative = inhibition, hits mostly inhibitors; P51450; actives 5.4% (n = 310,000); AID 2551; Drosophila S2 Gal4-RORgamma UAS-luciferase reporter, 20 h; also: potency is read from the fitted curve at half-maximal effect; nearly all actives have a fitted effect of over 60% in size
Target sequence (P51450 whole entry, looked up, the tested form may be a part): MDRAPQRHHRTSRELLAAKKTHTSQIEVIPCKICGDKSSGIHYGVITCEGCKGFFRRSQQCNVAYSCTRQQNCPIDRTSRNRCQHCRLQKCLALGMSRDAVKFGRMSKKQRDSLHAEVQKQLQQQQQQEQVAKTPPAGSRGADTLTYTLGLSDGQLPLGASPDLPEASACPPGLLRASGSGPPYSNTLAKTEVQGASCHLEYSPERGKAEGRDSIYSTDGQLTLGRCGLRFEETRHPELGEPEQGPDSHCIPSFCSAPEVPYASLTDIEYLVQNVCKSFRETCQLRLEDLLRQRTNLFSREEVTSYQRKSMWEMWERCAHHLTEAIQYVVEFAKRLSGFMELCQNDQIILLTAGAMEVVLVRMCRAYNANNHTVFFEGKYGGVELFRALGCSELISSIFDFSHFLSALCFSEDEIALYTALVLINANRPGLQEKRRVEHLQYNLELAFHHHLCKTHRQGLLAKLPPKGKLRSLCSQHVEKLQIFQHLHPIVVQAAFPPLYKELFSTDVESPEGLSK
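ROR gamma transcriptional activity was tracked as Gal4-UAS luciferase output in stably transfected Drosophila Schneider cells, with compound added 1 hr before 700 uM copper sulfate induction and a 20 hr ambient-temperature incubation.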
Active calls of the source: *; ? = inconclusive; . = not tested or not shown; ! = not active in a repeat; [ ] = remark or other dose. In the library only some 18% were active in any assay of this set; here they are far more common. Unless noted, calls follow the shape of the dose curve; as a rule, active = well fitted curve in the direction sought with a large enough effect; inconclusive = small, poorly fitted or top-dose-only effect, or another doubt; inactive = no such curve, though single readings can be large; an effect the other way counts as inactive or inconclusive. Unless noted, % is scaled to controls: 0 for no effect and ±100 for the full control effect.

SMILES	IL-1B inflam inh	LDHA block	Gal4-VP16 FLuc	TDP1 cell CPT	TDP1 cell noCPT	RORg inh
Cc1ccc(-c2ccc3c(c2)O[C@H](CN(C)C(=O)CC2CC2)[C@H](C)CN([C@@H](C)CO)S3(=O)=O)cc1	-1.3	-1.2	.	-5.9%	-23.1%	.
COc1cc2c(cc1OC)/C(=C/S(=O)(=O)c1cccc(C)c1)NCC2	.	-0.5	.	.	.	.
CSc1ccc(/C=C(/C#N)C(=O)Nc2ccccc2Br)cc1	.	6.7	.	.	.	.
CCC(C)(C(=O)NC1CCCCC1)N(Cc1cccs1)C(=O)CNC(=O)c1ccccc1 (configuration not stated)	.	-3.8	.	.	.	.
CC(C)Cn1c(N)c(C(=O)COC(=O)c2cnc(Cl)c(Cl)c2)c(=O)n(C)c1=O	-24.5	-1.5	-3.8%	18.4µM*	?	?
COc1ccc(/C=C2\CCC(C3CCCC3)C2=O)c(OC)c1OC (configuration not stated)	-8.3	-2.0	3.6%	?	18.4µM*	28.6%
CCN(CC)C(=S)SCc1csc(CC(=O)Nc2ccccc2C)n1	10.3	-3.3	-21.8%	?	?	11.2µM*
CCOC(=O)/C=c1/s/c(=C/c2ccc3cc(OC)ccc3c2)c(=O)n1CC(=O)NCC1CCCO1 (configuration not stated)	0.0	1.3	.	16.4µM*	10.3µM*	.
CCN(C(=O)c1cc(S(=O)(=O)N2CCCCC2)c[nH]1)c1ccc(OC)cc1	-9.3	-1.8	3.4%	9.2µM*	23.1µM*	-2.3%
COc1ccc(C(=O)Nc2cc(OC)c(NC(=O)Nc3ccccc3)cc2OC)cc1	-14.2	2.2	.	?	18.4µM*	.
Cc1cccc(NS(=O)(=O)c2ccc(-c3cnc(C4CC4)o3)cc2)c1C	84.3	-0.5	-28.9%	0.0073µM*	0.0103µM*	6.8%
O=C(Nc1ccc(F)cc1)N(CCCN1CCOCC1)Cc1cc2cc3c(cc2[nH]c1=O)OCCO3	-15.7	-4.7	6.4%	8.2µM*	?	44.7%
COC(=O)CCCC1=CC2=C(c3ccccc3)C(=O)C(C)(OC(=O)C3CCCC3)C(=O)C2=CN1CC1CC1 (configuration not stated)	14.9	14.5	-8.2%	-10.7%	-9.7%	30.3%
COc1ccc2oc(C(=O)OCC(=O)N3CCN(c4ccccc4)CC3)c(C)c2c1	12.1	-7.7	.	-19.8%	?	.
Cc1ccc(S(=O)(=O)N2CCC(n3c(C)nc4cccnc43)CC2)cc1	.	2.1	.	.	.	.
CCOC(=O)c1cccc(NC(=O)COc2ccc([N+](=O)[O-])cc2)c1	9.9	-1.9	-17.1%	?	?	11.7%
CCNc1ccc(Br)cc(C(=O)/C=C/c2ccc3c(c2)OCO3)c1=O	-12.3	19.8	-5.7%	29.1µM*	?	-19.7%
COc1cccc(OCc2nc3ccccc3n2Cc2ccccc2C)c1	.	3.3	.	20.6µM*	11.6µM*	.
COC(=O)COc1ccccc1/C=C1/NC(=O)NC1=O	-71.0*	-6.5	-11.1%	9.0%	-11.3%	-8.8%
COc1ccc(-n2cc(-c3ccccc3)c3c(N4CCCC(C)C4)ncnc32)cc1 (configuration not stated)	.	-2.4	.	16.4µM*	10.3µM*	.
CC(=O)NC1=NN(C(C)=O)C(C)(c2ccccc2)S1 (configuration not stated)	23.5	-14.0	9.1%[0.365 µM]	5.8µM*	5.8µM*	2.3%
CCOc1ccc(-c2nc(-c3ccccc3)c(-c3ccccc3)[nH]2)cc1OCC	.	-3.8	.	20.6µM*	18.4µM*	.
COc1cccc(Cn2c3ccc(NC(=O)CCc4ccc(F)cc4)cc3c(=O)n2C)c1	42.6	0.4	.	4.61µM*	3.66µM*	.
COc1ccc(CCNC(=O)c2cc(S(=O)(=O)N3CCCCC3)c[nH]2)cc1OC	23.6	-0.5	7.4%	-21.1%	-7.8%	-19.2%
CCOC(=O)c1cc(-c2ccccc2)n(CCC(=O)N2CCN(c3ccc(OC)cc3)CC2)c1C	-59.7*	5.0	-0.2%	14.6µM*	23.1µM*	?
SMILES	IL-1B inflam inh	LDHA block	Gal4-VP16 FLuc	TDP1 cell CPT	TDP1 cell noCPT	RORg inh
Cn1c(=O)c2cc(NC(=O)CCc3ccc(O)cc3)ccc2n1Cc1cccc(C(F)(F)F)c1	0.0	2.7	.	?	20.6µM*	.
CCn1c(C)cc(C(=O)CSc2n[nH]c(C3CC3)n2)c1C	.	0.0	.	.	.	.
COCCn1cc(C(=O)NCCc2ccccc2OC)ccc1=O	.	-10.5	.	.	.	.
FC(F)Oc1ccc(-c2csc(=Nc3cccnc3)n2CC2CCCO2)cc1 (configuration not stated)	-3.1	-10.2	-4.6%	14.6µM*	13µM*	34.2%
O=C(Cn1ncc(Cl)c(Cl)c1=O)c1ccc(Cl)cc1	-68.1*	-1.7	-65.7%	2.91µM*	2.59µM*	?
CCc1cc2cc3c(cc2nc1SCC(=O)N1CCN(C(=O)c2ccco2)CC1)OCO3	?	-2.1	2.0%	?	?	1.6%
COc1ccc(C(=O)Nc2c(C)nc(Nc3ccc(C)cc3)nc2Nc2ccc(C)cc2)cc1OC	.	-5.6	.	.	.	.
OCCC1CN(Cc2cccn2-c2nccs2)CCN1Cc1ccccc1 (configuration not stated)	-2.1	-4.3	7.9%	-26.3%	-5.8%	1.5%
CS(=O)(=O)c1ccc(NC(=O)COc2ccccc2C(N)=O)cc1	.	-20.1	.	.	.	.
CCNc1nc(NC(C)CC)nc(ON=C(C)C)n1 (configuration not stated)	1.5	-0.6	-19.7%	1.6%	5.7%	14.1µM*
CCOC(=O)C1=CN(Cc2cccc(F)c2)S(=O)(=O)NC1CCc1ccccc1 (configuration not stated)	?	-6.1	.	?	25.9µM*	.
Cc1c(O)ccc2c(CN3CCN(C/C=C/c4ccccc4)CC3)cc(=O)oc12	-76.7*	-4.6	-9.4%	?	?	28.7%
O=S(=O)(/C(=C/c1ccc(C(F)(F)F)cc1)c1nc2ccccc2[nH]1)c1ccccc1	-103.6*	-1.4	5.62µM*	2.59µM*	2.91µM*	14.1µM*
CC(=O)Nc1ccc(CNc2nc(NC(C)C)nc3cc(-c4ccccc4)sc23)cc1	-113.7*	2.2	.	3.66µM*	4.11µM*	.
COc1ccc(S(=O)(=O)N2CCC(C(=O)N3CCN(c4ccccc4OC)CC3)CC2)cc1	-12.0	-2.4	2.1%	?	?	7.0%
C/C(O)=C\c1nc2ccccc2oc1=O	40.5	13.6	2.9%	10.3µM*	7.31µM*	-15.6%
COc1ccc(Cl)cc1NC(=O)N(C)CCc1c(C)nn(C)c1C	.	-3.7	.	-20.2%	?	.
CCOC(=O)C1C(=O)C=C(c2ccc(C)cc2)CC1c1ccc(Cl)cc1 (configuration not stated)	.	-2.9	.	.	.	.
CCOC(Cn1c(SCc2cc(C(C)=O)ccc2OC)nc2ccccc2c1=O)OCC	17.4	-2.7	-15.6%	1.4%	-4.3%	17.2%
CCCC(=O)N1CCC1(C)C(=O)Nc1scc(C)c1C#N (configuration not stated)	7.2	-7.9	.	20.6µM*	14.6µM*	.
CCc1ccc(OCC(=O)NC(NC(=S)Nc2ccc(Cl)cc2)C(Cl)(Cl)Cl)cc1 (configuration not stated)	-20.2	?	?	14.6µM*	13µM*	7.7%[10 µM]
COc1ccc(N2CCN(CCS(=O)(=O)c3cc(Cl)ccc3Cl)CC2)cc1	-15.6	-1.1	.	?	?	.
